Test systems include RPMI-8226 leukemia; OVCAR-8 ovarian; OVCAR-5 ovarian; OVCAR-4 ovarian; SK-OV-3 ovarian; OVCAR-3 ovarian; HS 578T breast; NCI/ADR-RES ovarian; T-47D breast; BT-549 breast; MDA-MB-435 melanoma; SW-620 colon; HCT-116 colon; HCC-2998 colon; KM12 colon; MCF7 breast.
Test in all cases: NCI-60 one-dose screen, 48 h (100 = growth as untreated, 0 = no growth, -100 = all killed)
Common to all, as to conditions: 10 µM unless noted

Compounds without any hit were thinned out: in the full panel of roughly 83,000, 20% have a hit.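 The test compound was applied at a single concentration to cells in 96-well plates for 48 hours, and percent growth was recorded.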 A number with no mark means an inactive call. The source made the active and inactive calls. How the source made its calls: active means growth percent below 10; inactive means the rest.

Take `CCN(CC)CCCNCCCNc1cc(OC)cc2cccnc12`: the growth is 81.3% with RPMI-8226 leukemia; 88.8% in the assay on OVCAR-8 ovarian; 94.5% in the assay with OVCAR-5 ovarian; -62.3% (active) with OVCAR-4 ovarian; 111% in the assay with SK-OV-3 ovarian; 32.8% in the assay on OVCAR-3 ovarian. Also, the growth in the assay on HS 578T breast was 94.9%; in the assay with NCI/ADR-RES ovarian, 93.2%; in the assay with T-47D breast it was 64.7%; in the assay with BT-549 breast it was 100%; in the assay with MDA-MB-435 melanoma, 103%; in the assay on SW-620 colon, 38.7%. The growth in the assay with HCT-116 colon was 86.5%; in the assay with HCC-2998 colon, 83.7%; with KM12 colon, 78.8%.
`c1csc([C@@H]2C[C@@H]3Cc4ccc5ccccc5c4N2O3)c1`: the growth in the assay with RPMI-8226 leukemia is 95.5%; in the assay with OVCAR-8 ovarian, 96.9%; with OVCAR-5 ovarian, 89.9%; in the assay with OVCAR-4 ovarian, 87.7%; in the assay on SK-OV-3 ovarian it was 102%; with OVCAR-3 ovarian, 102%. Besides, the growth in the assay on HS 578T breast was 101%; with NCI/ADR-RES ovarian, 97.7%; with T-47D breast it was 98.8%; in the assay on BT-549 breast, 112%; with MDA-MB-435 melanoma, 87.1%; with SW-620 colon, 98.5%. The growth in the assay on MCF7 breast was 99.8%; with HCT-116 colon, 101%; in the assay on HCC-2998 colon, 105%; with KM12 colon it was 103%.
`O=C(Nc1cccc(-n2cc(-c3ccncc3)c(-c3ccc(O)c(Cl)c3)n2)c1)Nc1ccc(Cl)c(C(F)(F)F)c1`: the growth in the assay with RPMI-8226 leukemia is -27.4% (active); in the assay with OVCAR-8 ovarian it was -44.7% (active); with OVCAR-5 ovarian, 39.4%; in the assay with OVCAR-4 ovarian it was -5.46% (active); in the assay with SK-OV-3 ovarian, 4.82% (active); in the assay with OVCAR-3 ovarian, -21.1% (active). The growth with HS 578T breast was -0.107% (active); in the assay on NCI/ADR-RES ovarian, 11.3%; in the assay on T-47D breast, -10% (active); in the assay with BT-549 breast, -12.6% (active); in the assay with MDA-MB-435 melanoma, -61.6% (active); with SW-620 colon, 8.96% (active). For the same molecule, the growth is -8.62% (active) with HCT-116 colon, 14.7% with HCC-2998 colon and -25.2% (active) in the assay with KM12 colon.
Regarding `O=C(Nc1ccc(Nc2ccncc2)cc1)c1ccc(Nc2ccnc3ccc([N+](=O)[O-])cc23)cc1[N+](=O)[O-]`, the growth in the assay with RPMI-8226 leukemia is 77.8%; in the assay on OVCAR-8 ovarian, 44.4%; with OVCAR-5 ovarian, 97.4%; with OVCAR-4 ovarian, 91.1%; in the assay on SK-OV-3 ovarian, 82.8%; in the assay with OVCAR-3 ovarian, 98.1%. Besides, the growth in the assay on HS 578T breast is -5.48% (active); with NCI/ADR-RES ovarian it was 52%; in the assay on T-47D breast, 62.2%; in the assay with BT-549 breast, 38.8%; in the assay on MDA-MB-435 melanoma it was 63.1%; with SW-620 colon, 96.8%. The growth is 50.8% in the assay with MCF7 breast, 54.4% in the assay with HCT-116 colon, 104% in the assay on HCC-2998 colon and 2.06% (active) in the assay with KM12 colon.
For the molecule `CCOc1cc(-c2ccc[nH]2)[nH]c1/C=C1\N=C(C)C(C(=O)OC)=C1C`, the growth with RPMI-8226 leukemia is -40.5% (active); in the assay with OVCAR-8 ovarian, -45.8% (active); in the assay with OVCAR-5 ovarian, -67.6% (active); with OVCAR-4 ovarian, -38.6% (active); in the assay with SK-OV-3 ovarian, -63.7% (active); in the assay on OVCAR-3 ovarian, -89.2% (active). The growth in the assay with HS 578T breast is -23.3% (active); with NCI/ADR-RES ovarian, -58.7% (active); in the assay with T-47D breast it was -63.8% (active); with BT-549 breast, -43.3% (active); in the assay with MDA-MB-435 melanoma it was -70.8% (active); with SW-620 colon, -72.9% (active). Moreover, the growth was -91.3% (active) in the assay with MCF7 breast, -60.2% (active) in the assay with HCT-116 colon, -87% (active) in the assay with HCC-2998 colon and -85.3% (active) in the assay on KM12 colon.
For `Cc1cc(C)n2nc(SCC(=O)Nc3sc4c(c3C(N)=O)CCC4)nc2n1`, the growth in the assay with RPMI-8226 leukemia was 148%; in the assay with OVCAR-8 ovarian, 112%; in the assay with OVCAR-5 ovarian, 97.1%; with OVCAR-4 ovarian, 122%; with SK-OV-3 ovarian, 118%; with OVCAR-3 ovarian, 123%. Moreover, the growth was 121% in the assay on HS 578T breast; 102% with NCI/ADR-RES ovarian; 109% in the assay with T-47D breast; 99.6% in the assay on BT-549 breast; 108% in the assay with MDA-MB-435 melanoma; 100% in the assay on SW-620 colon. The growth was 97.2% in the assay with HCT-116 colon, 118% in the assay with HCC-2998 colon and 114% with KM12 colon.
In the case of `Nc1ncc(-c2cnn(C3CCNCC3)c2)cc1-c1nc2cc(Cl)ccc2o1`, the growth in the assay on RPMI-8226 leukemia was -81% (active); with OVCAR-8 ovarian, -52.5% (active); in the assay on OVCAR-5 ovarian, -81.2% (active); with OVCAR-4 ovarian, -83.1% (active); in the assay with SK-OV-3 ovarian it was -81.5% (active); with OVCAR-3 ovarian, -100% (active). The growth in the assay with HS 578T breast was -68.4% (active); in the assay with NCI/ADR-RES ovarian it was -50.5% (active); in the assay with T-47D breast, -77.4% (active); in the assay with BT-549 breast it was 61.3%; in the assay with MDA-MB-435 melanoma it was -100% (active); with SW-620 colon, -100% (active). Besides, the growth in the assay on MCF7 breast was -93.3% (active); in the assay with HCT-116 colon, -100% (active); in the assay on HCC-2998 colon, -100% (active); in the assay with KM12 colon it was -100% (active).
On to `CN(C)c1ccc2c(c1)/C(=N/O)c1ccccc1-2`, for which the growth was 107% in the assay on RPMI-8226 leukemia; 97.6% in the assay with OVCAR-8 ovarian; 96.2% in the assay on OVCAR-5 ovarian; 82.6% in the assay with OVCAR-4 ovarian; 90.1% with SK-OV-3 ovarian; 93.4% with OVCAR-3 ovarian. The growth with HS 578T breast was 36.4%; in the assay with NCI/ADR-RES ovarian it was 41.9%; in the assay with T-47D breast, 85.5%; with BT-549 breast, 91.7%; in the assay with MDA-MB-435 melanoma, -8.86% (active); in the assay on SW-620 colon it was 50.3%. In addition, the growth in the assay on MCF7 breast is 19.9%; with HCT-116 colon, 39.4%; with HCC-2998 colon it was 101%; in the assay with KM12 colon it was 35.2%.
Regarding `O=[N+]([O-])c1ccc2c(c1)S(=O)c1cc([N+](=O)[O-])ccc1N2`, the growth is 103% in the assay on RPMI-8226 leukemia; 101% in the assay on OVCAR-8 ovarian; 95.3% in the assay with OVCAR-5 ovarian; 100% with OVCAR-4 ovarian; 103% with SK-OV-3 ovarian; 113% in the assay on OVCAR-3 ovarian. The growth with HS 578T breast was 99.7%; in the assay with NCI/ADR-RES ovarian it was 102%; in the assay with T-47D breast it was 96.6%; with BT-549 breast it was 102%; in the assay on MDA-MB-435 melanoma it was 106%; in the assay with SW-620 colon, 95.8%. The growth with MCF7 breast is 99.2%; in the assay on HCT-116 colon, 94%; in the assay with HCC-2998 colon it was 104%; in the assay on KM12 colon it was 102%.
For `CCOC(=O)/C=C(/C)Sc1cc(O)c2ccccc2c1O`, the growth in the assay with RPMI-8226 leukemia was 40.7%; in the assay with OVCAR-8 ovarian, 24.3%; in the assay on OVCAR-5 ovarian, 93%; with OVCAR-4 ovarian it was 51.1%; in the assay with SK-OV-3 ovarian, 6.27% (active); in the assay with OVCAR-3 ovarian, 13.4%. Also, the growth is -28.2% (active) with HS 578T breast; 21.6% in the assay with NCI/ADR-RES ovarian; 36.8% with T-47D breast; -37.1% (active) in the assay with BT-549 breast; -82.2% (active) in the assay on MDA-MB-435 melanoma; -40.2% (active) with SW-620 colon. For the same molecule, the growth in the assay with MCF7 breast is -75.9% (active); in the assay with HCT-116 colon, 122%; in the assay on HCC-2998 colon, 17.3%; in the assay with KM12 colon, 3.07% (active).

The record behind these values is PubChem BioAssay (NCI).
